Screens deposited in PubChem by National Center for Advancing Translational Sciences (NCATS).
Rows were chosen to be rich in hits. Some 10% of all compounds tested hit in one or more screens of this group.
BAZ2B block: blocks human BAZ2B; Q9UIF8; AlphaScreen BAZ2B-H3K14Ac peptide displacement; Potency, µM (titrated, usually from 114 µM), without a hit: at the highest dose activity change, negative = inhibition, usual class: inhibitors; hit rate 4.4% among 360,000; AID 504333; further: potency means the concentration at half of the fitted maximal effect; on the % scale 0 is the no-effect control and ±100 the full control effect; nearly all actives have a fitted effect of over 60% in size
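Compounds, titrated to a top concentration of 110 uM, were incubated 30 min at room temperature with preformed BAZ2B/acetyl-K14 H3 peptide complex (50 nM each). Proximity signal was measured by AlphaScreen after 20 min with beads.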
HP1b binding inh: blocks HP1-beta chromodomain binding to methylated histone tails | P83916 | Potency, µM (series often up to 114 µM), without a hit: at the top dose activity change, negative = inhibition, most hits filed as inhibitors | AlphaScreen HP1-beta / biotin-H3K9me3 peptide binding | hit rate 0.56% among 390,000 | AID 540317; further: potency means the concentration at half of the fitted maximal effect; nearly all actives have a fitted effect of over 70% in size
Target sequence (P83916 whole entry, looked up): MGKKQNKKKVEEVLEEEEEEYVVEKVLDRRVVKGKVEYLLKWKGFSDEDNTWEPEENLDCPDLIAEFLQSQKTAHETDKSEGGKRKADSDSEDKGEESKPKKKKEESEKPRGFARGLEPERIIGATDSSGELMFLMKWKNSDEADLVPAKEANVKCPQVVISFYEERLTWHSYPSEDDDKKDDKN
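Compound inhibition of the preformed complex between 50 nM HP1-beta and 50 nM biotinylated H3K9me3 peptide was read by AlphaScreen. Buffer was PBS pH 7.4 with 0.01% Tween-20. Incubations ran 30 min at room temperature, with 10 ug/mL donor/acceptor beads.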
Six1-Eya2 inh: Six1/Eya2 interaction inhibition; hit rate 0.56% among 360,000; activity change, % (concentration not given with the values); AlphaScreen GST-Six1/His-Eya2 binding, biochemical; stronger effect = lower value; in the data active means activity change below about -65%; inconclusive means mostly about -30% to -63%; further: on the % scale 0 is the no-effect control and ±100 the full control effect
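AlphaScreen luminescence read after one hour at 37 °C in darkness. Pin-transferred compounds met GST-Six1 and His-Eya2 protein (5X stock 250 nM/500 nM) plus glutathione donor and Ni-chelate acceptor beads (5X, 50 ug/mL).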
CtBP-E1A blk: inhibitors of CtBP/E1A interaction. AID 651724. activity change, % (no concentration beside the values). hit rate 0.49% among 340,000. AlphaScreen GST-E1A/His-CtBP binding, 1536-well; stronger effect = lower value; in the data active means activity change below about -65%; inconclusive means mostly about -30% to -63%; further: on the % scale 0 is the no-effect control and ±100 the full control effect
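In 5 uL wells, 23 nL compound meets equimolar GST-E1A and His-CtBP (5X stock 125 nM each) for 2 h, 37 °C. Beads (5X, 50 ug/mL) then 1 h, 37 °C, dark.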
G9a inh: inhibitors of human histone lysine methyltransferase G9a | Q96KQ7 | G9a H3K9 monomethylation, AlphaScreen, 2 h | Potency, µM (highest dose often 102 µM), for inactives: at the highest dose activity, negative = inhibition, usual class: inhibitors | hit rate 8.8% among 350,000 | AID 504332; further: potency means the concentration at half of the fitted maximal effect; on the % scale 0 is the no-effect control and ±100 the full control effect; nearly all actives have a fitted effect of over 75% in size
Target sequence (Q96KQ7 913-1193 limits assumed): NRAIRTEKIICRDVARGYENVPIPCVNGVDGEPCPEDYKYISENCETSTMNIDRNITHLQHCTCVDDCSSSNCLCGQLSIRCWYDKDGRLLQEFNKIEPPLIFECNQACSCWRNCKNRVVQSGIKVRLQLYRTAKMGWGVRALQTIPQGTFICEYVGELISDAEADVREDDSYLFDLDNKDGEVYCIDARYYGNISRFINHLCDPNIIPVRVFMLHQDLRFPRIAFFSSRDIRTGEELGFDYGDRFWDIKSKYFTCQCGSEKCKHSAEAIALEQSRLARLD
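Quantitative HTS format: methyltransferase activity on a biotin-tagged H3K9 peptide is measured by AlphaScreen, using a rabbit anti-monomethyl-H3K9 antibody with streptavidin donor and anti-IgG acceptor beads. Final levels are 20 nM enzyme, 500 nM peptide, 20 uM SAM; 2 h RT.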
JMJD2A Tudor inh: blocks the human JMJD2A Tudor domain | O75164 | AlphaScreen JMJD2A-Tudor / H3K4me3 peptide binding | Potency, µM (top dose mostly 114 µM), for the others: top-dose activity change, negative = inhibition, actives largely listed as inhibitors | hit rate 4.4% among 390,000; further: potency means the concentration at half of the fitted maximal effect; on the % scale 0 is the no-effect control and ±100 the full control effect; nearly all actives have a fitted effect of over 50% in size
* hit, by the source's call; ? = inconclusive; . = no result given; [ ] = remark or other dose. Unless noted, the call rests on the fitted dose curve; in most records, active means well fitted inhibition curve with a large enough effect; inconclusive means small, poorly fitted or top-dose-only effect; inactive means no such curve, though single readings can be large or run the other way.

SMILES	BAZ2B block	HP1b binding inh	Six1-Eya2 inh	CtBP-E1A blk	G9a inh	JMJD2A Tudor inh
Cc1ncc(S(=O)(=O)c2ccccc2)c(-c2ccccc2)n1	-10%	27%	-2	-4	?	22%
Cc1ccc(S(=O)(=O)N2CCOCC2)cc1NC(=O)CN1CCN(C)CC1	0%	14%	2	-1	-3%[59 µM]	-15%
COc1ccc(C2CC(c3ccc4ccccc4c3)=NN2C(=O)COC(=O)C2CCC(=O)N2)cc1 (stereo not given)	35µM*	-1%	-27	-5	?	?
Cc1c(C(=O)N/N=C/c2ccc(-c3ccccc3[N+](=O)[O-])o2)sc(N)c1C#N	?	35%	?	0	-14%[59 µM]	?
O=C(Nc1ccc2c(c1)OCCO2)NC1(C(F)(F)F)Oc2ccccc2O1	-9%	-3%	6	-3	2µM*	?
CCOC(=O)N1CCC(NC(=O)c2ccccc2C(=O)O)CC1	-22%	16%	-3	-20	9%	-5%
O=C(O)CCCNS(=O)(=O)c1ccc(NCc2ccccc2)c(C(=O)O)c1	-36%	40%	3	17	22µM*	-9%
Cc1csc(NC(=O)c2ccc(C)c([N+](=O)[O-])c2)n1	?	1%	-18	-19	10µM*	-33%
O=C(CSc1c2c(nc3ccc(Cl)cc13)CCCC2)N1CCN(c2cccc(Cl)c2)CC1	.	13%	.	.	?	-26%
Cc1ccccc1-c1nnc(SCC(=O)N(CC(C)C)c2c(N)n(CC(C)C)c(=O)[nH]c2=O)n1C	-7%	24%	3	8	50µM*	15%
CCOC(=O)N1CCC(N2Cc3cccc(C(=O)NCc4ccc(C)cc4)c3C2=O)CC1	-12%	15%	0	-1	?	-31%
COc1ccccc1CNC(=O)Cn1ncc2c(C)n(Cc3ccccc3Cl)c(C)c2c1=O	-18%	37%	.	.	-1%[59 µM]	-7%
COc1ccc(C)cc1NCc1nnc2n1CCCCC2	-10%	17%[57 µM]	.	.	?	-15%
Cc1ccc(N2CC(C(=O)Nc3nnc(SCC(=O)NCC4CCCO4)s3)CC2=O)cc1 (stereo not given)	-11%	43%	0	3	?	-19%
CC(=O)Nc1cccc(NC(=O)c2ccc3[nH]c(C)c(C)c3c2)c1	-25%	?	-9	-5	-4%	-32%[57.1 µM]
O=C(CN1C(=O)COc2ccc(S(=O)(=O)N3CCOCC3)cc21)NCc1ccc(Cl)cc1	-32%	38%	.	.	6%[59 µM]	7%
COc1ccc(-c2csc(NCc3ccco3)n2)cc1C	45µM*	?	-24	-13	?	?
CN1CCN(C2=Cc3ccccc3Sc3cc(F)c(Cl)cc32)CC1	35µM*	-6%	-27	-29	18µM*	50µM*
CCOc1cc(N2CCOCC2)c(OCC)cc1NC(=O)CC12CC3CC(CC(C3)C1)C2	35µM*	-52%	?	?	13µM*	45µM*
COc1ccccc1N1CCN(c2ccc(=O)n(CC(=O)NCc3ccc(F)cc3)n2)CC1	-16%	54%	.	.	-25%[59 µM]	-24%
Cc1cccc(C)c1Nc1c(-c2ccccc2F)nc2cccc(C)n12	?	?	.	.	18µM*	50µM*
Cc1ccc(NC(=O)C2CCCN2S(=O)(=O)c2ccc3nc(-c4ccccc4)[nH]c3c2)cc1C (stereo not given)	79µM*	19%	.	.	-34%[59 µM]	-32%
Cn1c(C(=O)N2CCc3ccccc3C2)cc2oc3ccccc3c21	?	?	?	?	?	79µM*
CCN(Cc1ccccc1)Cc1c(O)ccc2c(=O)c(-c3ccccc3Cl)coc12	0%	28%	.	.	8%[59 µM]	-15%
CSCC(C)N1CCC(n2nccc2NC(=O)CCCc2ccccc2)CC1 (stereo not given)	-17%	40%	5	1	-1%	-7%
SMILES	BAZ2B block	HP1b binding inh	Six1-Eya2 inh	CtBP-E1A blk	G9a inh	JMJD2A Tudor inh
CC(=O)c1ccc(N2CCN(C(=S)NCc3ccco3)CC2)cc1	-30%	3%	0	3	56µM*	-4%
CCOC(=O)C1=C(C)NC(C)=C(C(=O)OCC)C1c1cc2ccc(C)cc2[nH]c1=O	?	-5%	-9	1	50µM*	-18%[57.1 µM]
Cc1ccnc(SCc2cc(=O)c(OC(=O)c3cccs3)co2)n1	6%	32%	2	5	-2%	-14%
COc1cccc(/C=N/NC(=O)CNC(=O)c2ccncc2)c1O	-21%	52%	5	.	34%	-4%
COCCCN1C(=O)/C(=C/c2ccc(CNS(=O)(=O)c3ccccc3)o2)C(C(=O)OC)=C1C	-38%	-11%	17	-17	28µM*	56µM*
Cc1ccc(Cl)cc1N1CCN(C(=O)c2cn(C3CCCCC3)c(=O)c3c2c2ccccc2n3C)CC1	-25%	2%	.	.	?	-21%
Cc1nn2c(=O)cc(COC(=O)C(c3ccccc3)c3ccccc3)nc2s1	-9%	9%	.	.	18%[59 µM]	-11%
O=Cc1ccc(-c2ccc([N+](=O)[O-])cc2Cl)o1	?	-15%	-17	-4	35µM*	?
Cc1cc(C)cc(OCc2ccc(C(=O)Nc3ccccc3F)o2)c1	?	41%	.	.	3%[59 µM]	-5%
O=C(c1cccc(Cl)c1)n1nc(-c2cccnc2)nc1NCc1ccccc1	15%	81%	.	.	1%[59 µM]	2%
COC(=O)c1cc(-c2ccccc2)sc1NC(=O)CN1C(=O)c2ccccc2C1=O	-2%	?	-3	0	10µM*	?
CCCCNCCOCCSc1ccc(Cl)cc1	?	?	1	9	8.9µM*	1.4µM*
ClCC1=Nc2cccc3cccc(c23)N1	79µM*	.	.	.	?	.
Cc1ccc2c(c1)c(=O)c(C(=O)c1ccccc1)cn2Cc1ccccc1F	?	14%	.	.	-13%[59 µM]	?
COc1ccc(C(CC(=O)N2CCCC2)c2c(OC)cc(OC)c3c(-c4ccccc4)cc(=O)oc23)cc1 (stereo not given)	56µM*	-16%	-14	0	14%[12.7 µM]	50µM*
